Here are results for 51 molecules from PubChem BioAssay AID589 (National Center for Advancing Translational Sciences (NCATS), 2007).

Out of some 59,000 compounds screened, about 6,200 (11%) were called active. Another 9% or so got no clear call; they are omitted. Cut-off read from the data, not from the text of the source: active = max dye-equivalent concentration above about 10 nM; inconclusive = mostly about 1.1 nM to 9.6 nM; inactive = weaker than that. For the sample, actives were picked, then their nearest neighbours and some compounds at random.

The nature of the experiment: qHTS Assay for Spectroscopic Profiling in 4-MU Spectral Region. The following applies: compound autofluorescence, 340/450 nm, 4-MU equivalents; stronger effect = higher value. The essentials: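 Compounds in 100 mM Tris, pH 8.0, incubated 15 min at room temperature, then fluorescence read at 340 nm excitation/450 nm emission. Signal converted to 4-MU dye-equivalent concentration using an on-plate six-point 4-MU standard curve.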
(In general: Quantitative high-throughput screening tests each substance at several concentrations.)
For the molecule `CCOC(=O)CCCNC(=O)CN1C(=O)NC(CCc2ccccc2)C1=O` (stereo unspecified), the max dye-equivalent concentration result is “inactive”.
Regarding `Cc1cc(C(F)(F)F)n2ncc(-c3ccccc3)c2n1`, the max dye-equivalent concentration was 12 nM (active).
With `O=C(O)C1=CCCN(CCON=C(c2ccccc2)c2ccccc2)C1` the entry was “inactive”; with `Cc1ccc(C)c(N(CC(=O)NCc2ccco2)C(=O)CCC(=O)Nc2ccccn2)c1`, “inactive”; with `Cc1cc(C)c(C#N)c(SCS(=O)c2ccc(C(C)(C)C)cc2)n1` (stereo unspecified), “inactive”.
`Cc1cc(=O)[nH]c(SCc2cc(Cl)ccc2OC(F)F)n1`: the max dye-equivalent concentration result is “inactive”.
With `O=C(CSc1nnc(-c2ccccn2)n1-c1ccccc1)Nc1ccc2c(c1)OCO2` the entry was “inactive”; with `CCCCCCC(=O)N(O)C1CC(=O)N(c2ccccc2)C1=O` (stereo unspecified), “inactive”; with `Cc1cc(C)c2c(c1)cc(C)c1nnc(SCC(=O)Nc3cc(C)on3)n12`, “inactive”.
With `COc1c(C)cccc1C(=O)Nc1cc(Cl)ccc1N1CCOCC1` the entry was “inactive”.
With `O=c1cnc2cnc(Nc3ccccc3)nc2n1Cc1ccc(F)cc1` the entry was “inactive”.
Consider `COc1ccc(OC)c(NC(=O)Cn2c(=O)oc3ccccc32)c1`, for which the max dye-equivalent concentration result is “inactive”.
Turning to `Cc1cc(C)c(NC(=O)CS(=O)CC(=O)Nc2cccnc2)c(C)c1` (stereo unspecified), the max dye-equivalent concentration result was “inactive”.
As for `Cc1nc(-c2ccc(NC(=O)c3cccs3)cc2)cs1`, the figure is 220 nM (active); as for `CCOC(=O)C(C(=O)OCC)C(C#N)c1ccccc1` (stereo unspecified), “inactive”.
For the molecule `CCCOc1ccccc1C(=O)NCCCC(=O)O`, the max dye-equivalent concentration result was “inactive”.
For the molecule `CCOC(=O)N1CCC(NC(=O)C(C)n2c3ccccc3c3cnn(C)c(=O)c32)CC1` (stereo unspecified), the max dye-equivalent concentration result was “inactive”.
As for `Cn1c(CC(=O)Nc2ccccc2)nnc1SCC(=O)c1ccccc1`, the entry is “inactive”; as for `NS(=O)(=O)c1cc2c(cc1Cl)NC(C(Cl)Cl)NS2(=O)=O` (stereo unspecified), 6500 nM (active); as for `CCOC(=O)c1c(NC(=O)CSc2nnc(C)c(=O)[nH]2)sc2c1CCC2`, “inactive”.
As for `CSc1ccc(S(=O)(=O)NCc2ccc(Cl)cc2)cc1`, the entry is “inactive”.
As for `O=C(NCc1ccco1)c1cnn2c(C(F)(F)F)cc(-c3ccco3)nc12`, the figure is 260 nM (active).
For `O=C(Cn1cnc2c(cnn2-c2ccccc2)c1=O)NCc1ccccc1`, the max dye-equivalent concentration entry is “inactive”.
With `CC(=O)OCc1cc2cc(C)ccc2[nH]c1=O` the entry was “inactive”; with `CC(Sc1nc2ccccc2c(=O)n1Cc1ccco1)C(=O)c1ccccc1` (stereo unspecified), “inactive”.
Turning to `O=C(NCc1cn2ccsc2n1)Nc1cccc(Cl)c1`, the max dye-equivalent concentration result is “inactive”.
With `CC1Cc2ccccc2N1C(=O)CSc1nc2ccccc2o1` (stereo unspecified) the entry was “inactive”; with `Cc1cc(C)c2c(n1)nn1c(N3CCN(c4cccc(Cl)c4)CC3)cc(C)nc21`, 100 nM (active); with `O=C(Nc1nnc(CCc2ccccc2)s1)C1CCCO1` (stereo unspecified), “inactive”.
With `CSc1nc(N)c(C#N)c(-c2ccccc2Cl)c1C#N` the entry was “inactive”.
As for `CCOC(=O)N1CCN(C(=O)C2CCN(S(C)(=O)=O)CC2)CC1`, the entry is “inactive”.
For `Cc1ccc2c(CSc3nncs3)cc(=O)oc2c1`, the max dye-equivalent concentration entry is “inactive”.
As for `CC(C)NC(=O)N1CC[C@@]2(CCCN(C(=O)c3cccc(F)c3)C2)C1`, the entry is “inactive”; as for `CCCCCn1c(SCCC(C)C)nc2c1c(=O)[nH]c(=O)n2C`, “inactive”.
As for `CCOC(=O)c1[nH]c2ccc(OC)cc2c1NC(=O)N1CCOCC1`, the figure is 130 nM (active); as for `CCOc1cc(-c2nc3cc(C)ccn3c2NCC2CCCO2)ccc1O` (stereo unspecified), 68 nM (active); as for `Cc1cccc(N)c1SC1CCCCC1O` (stereo unspecified), “inactive”.
Turning to `COc1ccc(NC(C)=O)cc1NC(=O)CN1CCN(C2c3ccccc3-c3ccccc32)CC1`, the max dye-equivalent concentration entry was “inactive”.
As to `CCOC(=O)CC1=CC(=O)Nc2ccccc2N1`, the max dye-equivalent concentration result was “inactive”.
As for `O=C(Nc1ncc2c(n1)CC(c1ccco1)CC2=O)c1ccc(Cl)cc1` (stereo unspecified), the entry is “inactive”.
With `Cc1c(C(=O)N2CCOCC2)[nH]c2ccc(OCc3ccccc3)cc12` the entry was “inactive”.
With `CCc1nnc(NC(=O)c2ccc(S(=O)(=O)NC3CCCCC3)cc2)s1` the entry was “inactive”; with `Cn1cc(-c2nc3cncnc3n(-c3ccccc3)c2=O)c2ccccc21`, “inactive”.
`COCCCNC(=O)C1CC(=O)N(c2ccc(C)cc2)C1` (stereo unspecified): the max dye-equivalent concentration result is “inactive”.
Turning to `Cc1cc(NC(=O)c2cnn3cccnc23)n(-c2ccccc2)n1`, the max dye-equivalent concentration result was “inactive”.
With `O=c1cc(-c2ccccc2)[nH]c2nc(Cl)ccc12` the figure was 76 nM (active); with `Cc1cc(C)nc(N2CCN(c3ncnc4c3oc3ccccc34)CC2)n1`, “inactive”; with `CNC(=O)c1ccc2nc(NC(C)=O)sc2c1`, “inactive”.
`CCCCOc1ccccc1/C=c1/sc2nc(-c3oc4ccccc4c3C)nn2c1=O`: the max dye-equivalent concentration entry is “inactive”.
As for `COc1cccc(-c2nc(S(=O)(=O)c3ccccc3)c(N3CCOCC3)o2)c1`, the entry is “inactive”; as for `COc1cc(NC(=O)N2CCOCC2)cc(OC)c1`, “inactive”.
